High-throughput results as filed in PubChem BioAssay.
D3 ag: activates the human D3 dopamine receptor; P35462; D3R DiscoveRx beta-arrestin cells, luminescence, 90 min; max activation, %; actives 0.58% (n = 410,000); AID 652048; in the data active = max activation above about 30%
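Agonist mode: compounds and dopamine controls were applied to plated cells for 90 min at 37 degrees C after an overnight attachment at 1500 cells/well. Luminescent read-out followed 30 - 60 minutes at room temperature with DiscoveRx detection reagent.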
ClpP mod: qHTS Assay for Activators of ClpP; purified B. subtilis ClpP, FRET peptide cleavage, 20 min; actives 1.9% (n = 340,000); AID 651965, 2013; Potency, µM (doses to about 57.5 µM); ATP-dependent Clp protease proteolytic subunit (Bacillus subtilis (strain 168)), P80244; active = well fitted falling curve with a large enough effect; inconclusive = small, poorly fitted or top-dose-only effect; inactive = no such curve, though single readings can be large or run the other way; note: the source files actives as falling curves though it sought activators and does not explain the sign; nearly all actives have a fitted effect of over 65% in size
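ClpP 10 microg/mL final, pH 8 Tris/KCl buffer with BSA, glycerol, Tween-20; compound pinned in; FRET-FV substrate; RT 20 min; Ex320/Em430; ΔFRET vs ADEP 5.8 microM, DMSO, no enzyme.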
DT40 TDP1 CPT: growth inhibition of DT40 Tdp1-/-;hTDP1 cells with camptothecin (screen for TDP1 inhibitors). actives 12% (n = 420,000). Potency, µM (titrated, usually from 46.2 µM), usual class: inhibitors. chicken DT40 Tdp1-/-;hTDP1 cells + 20 nM CPT, ATP luminescence, 48 h; note: nearly all actives have a fitted effect of over 55% in size
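Cell growth measured by CellTiter-Glo luminescence after a minimum 48 h, 37 C compound exposure with 20 nM CPT in Tdp1-knockout DT40 cells stably expressing hTDP1, seeded 400/well; qHTS titration format.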
D3 antag: antagonists of human D3 dopamine receptor; actives 2.5% (n = 360,000); max response, negative = inhibition, %; D3R cells, DiscoveRx beta-arrestin luminescence, antagonist mode; active compounds read low; P35462; in the data active = max response below about -50%; inconclusive = no clear call, values can overlap the other calls
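Cells plated overnight at 1500 cells/well, then exposed to library compounds with dopamine controls for 90 minutes at 37 degrees C. DiscoveRx reagent added for 30–60 minutes at room temperature; luminescence read, quantitative HTS format.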
DT40 TDP1 no CPT: qHTS for Inhibitors of human tyrosyl-DNA phosphodiesterase 1 (TDP1): qHTS in cells in absence of CPT | DT40 Tdp1-/- hTDP1 cells, no CPT, ATP luminescence, 48 h | Potency, µM (series often up to 46.2 µM), usual class: inhibitors | actives 15% (n = 420,000); note: nearly all actives have a fitted effect of over 55% in size
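Readout: luminescence from CellTiter-Glo after 30 min in the dark at RT. Cells: DT40 Tdp1-/- with stable hTDP1, 400/well. Exposure: compounds alone, ≥48 hr, 37 °C.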
IL1B secr inh: inhibitors of inflammasome signaling (IL-1 beta secretion) | THP-1 LPS/ATP IL-1B secretion, AlphaLISA, 16 h; active compounds read low | activity change, % at 57.5 µM | actives 4.7% (n = 360,000); in the data active = activity change below about -50%; inconclusive = mostly about -30% to -49%
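Secreted IL-1B measured by AlphaLISA bead assay after 16 h compound exposure of THP-1 cells; compounds (final up to 57.5 uM) added 1 h before LPS (250 ng/mL) and ATP (1.25 mM) stimulation; lower signal means less secretion.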
Numbers stand for hits; - = inactive; ? = inconclusive; . = no result given. Most compounds without a hit are left out; they make up all but 21% or so of the library. Unless noted, calls come from the whole dose curve; as a rule, active = well fitted inhibition curve with a large enough effect; inconclusive = small, poorly fitted or top-dose-only effect; inactive = flat fitted curve, though single readings scatter.

SMILES | D3 ag | ClpP mod | DT40 TDP1 CPT | D3 antag | DT40 TDP1 no CPT | IL1B secr inh
C[C@@H]1[C@H]2[C@@H]3CC[C@@H](C3)[C@H]2CN[C@H]1c1cn(Cc2ccccc2)c2ccccc12 | - | - | 16µM | - | ? | -
C=CCNC(=S)NNC(=O)C(CCCC)CC(C)(C)O (stereo unspecified) | - | - | 8.2µM | - | 7.31µM | -
Cc1cc(NC(=O)CN2C(=O)/C(=C/c3ccccc3F)SC2=S)no1 | - | . | - | - | - | -
CN(c1ccccc1)S(=O)(=O)c1cccc(NC(=O)CSc2nnc(C3CC3)n2C)c1 | - | - | - | - | - | -
COc1cc(/C=C/C(=O)N2CCC=CC2=O)cc(OC)c1OC | - | - | 2.1µM | ? | 1.8µM | -103
Cc1ccc(C)c(-n2c(-c3ccc(Br)cc3)csc2=NC(=O)c2ccccc2F)c1 | - | - | 12µM | - | 4.6µM | -
CCOc1ccc2oc(C(=O)NCc3nc4ccccc4[nH]3)c(C)c2c1 | - | 35.5µM | ? | - | ? | -
Cc1nnc(N2CCN(c3ccccc3F)CC2)c2c1nnn2Cc1ccccc1Cl | - | - | 14.6µM | . | ? | .
O=S(=O)(c1ccc(F)cc1)N1CCN(CCOc2ccccc2)CC1 | - | . | - | ? | - | -
Cn1nnnc1SCCCNCc1cccc(OCc2ccc(F)cc2)c1 | - | - | ? | . | 23.1µM | .
Cc1ccc(S(=O)(=O)N2CCN(c3nc(-c4cccs4)cc4ccccc34)CC2)cc1 | . | - | ? | . | ? | .
COc1cc(-c2c(C#N)c(N)nc3c2c(C)nn3-c2ccc(C)c(C)c2)cc(OC)c1OC | 60 | 25µM | ? | - | ? | -
CC(C)NC(=O)[C@@H]1C[C@@H](Sc2ccccn2)CN1C1CCN(C)CC1 | . | . | - | . | - | .
COc1ccc(CCn2cc3c(c2-c2ccccc2Br)c(=O)n(C)c(=O)n3C)cc1OC | - | - | 21µM | . | 16µM | .
CCCC[C@@H]1CNC(=S)N1CCC12CC3CC(CC(C3)C1)C2 | - | - | ? | ? | 18.4µM | -
CCCC(=O)NC(=S)Nc1ccccc1N1CCOCC1 | - | - | ? | - | ? | -
COc1ccc(S(=O)(=O)N2CCC(C(=O)NCc3cccs3)CC2)cc1 | - | - | - | - | ? | -
Cc1nc2nc(SCC(=O)NC3CCC(C)CC3)nn2c(C)c1Cc1ccccc1 (stereo unspecified) | - | - | 18µM | . | ? | .
COc1cc(CNCCSc2nnnn2C)ccc1OCc1ccccc1C | - | - | 16.4µM | . | ? | .
COc1cccc(N=Nc2ccc(O)c3ncccc23)c1 | - | . | 2.6µM | -110 | 2.6µM | -
NC(=O)c1c(NC(=O)CN2CCCC2)sc2c1CCCC2 | - | - | 9.2µM | - | 16µM | -
CC(C)(C)c1ccc(NC(=O)N2CCN(c3ccc([N+](=O)[O-])cn3)CC2)cc1 | - | . | 3.3µM | - | 8.2µM | .
COc1ccccc1N(C(C)=O)C1=C(Cl)C(=O)c2ccccc2C1=O | - | - | 0.52µM | -137 | 0.73µM | ?
O=C(Cn1cnc2ccccc2c1=O)NNC(=O)c1ccccc1 | - | . | - | - | - | -
Cc1c(CCC(=O)NCCc2ccc(Cl)cc2)c(=O)oc2c(C)c(O)ccc12 | - | - | ? | . | - | .
SMILES | D3 ag | ClpP mod | DT40 TDP1 CPT | D3 antag | DT40 TDP1 no CPT | IL1B secr inh
CC(C)(C)N1OC2CC1c1nc3ccccc3n1C2 (stereo unspecified) | - | - | - | - | - | -
Cc1cc(NCCc2ccc(Cl)cc2)n2ncnc2n1 | - | . | - | - | ? | -
COCCn1c(C)cc(C2=NNC(=Nc3ccc(Cl)cc3Cl)SC2)c1C | - | - | ? | - | ? | -
CCOC(=O)c1cc(-c2ccccc2)n(CC(=O)Nc2cccc(OC)c2)c1C | - | - | ? | - | 5.8µM | -
Nc1cc(C(=O)O)ccc1Sc1ccccc1C(=O)O | - | - | - | - | ? | -
CCn1cc(CN2CCCC(C(=O)c3ccc(-c4ccccc4)cc3)C2)cn1 (stereo unspecified) | - | . | ? | - | 25.9µM | -90.3
COc1ccc(-c2c[n+]3c(n2-c2ccccc2)SCC3)cc1OC | - | . | - | - | ? | -
Cc1ccc(-n2ncc3c(NCc4ccccc4)ncnc32)cc1Cl | - | - | ? | . | ? | .
CC(=O)Oc1ccccc1-c1nc(/C=C/c2ccccc2)no1 | - | ? | - | - | - | -
CCCCC[C@H](O)/C=C/[C@@H]1[C@H]2C/C(=C/CCCC(=O)O)O[C@H]2C[C@H]1O | - | . | - | . | - | .
CCc1nc2nc(C)cc(Nc3ccc(Br)cc3F)n2n1 | - | - | 16µM | . | ? | .
CCOC(=O)Cn1c(C2CC(=O)N(c3ccc(C)cc3)C2)nc2ccccc21 (stereo unspecified) | - | - | - | . | - | .
Cc1cccc(NC(=O)c2c(Br)sc3c2CCCC3)c1 | - | - | ? | . | 23.1µM | .
Cn1c(=O)c2c(ncn2CCC(=O)N/N=C/c2cccnc2)n(C)c1=O | - | - | - | - | - | -
CN(C1CCCCC1)S(=O)(=O)c1ccc(NC(=O)C2CCCCC2C(=O)O)cc1 (stereo unspecified) | - | 32µM | - | - | - | -
OCCN1CCN(c2ncnc3scc(-c4ccc(F)cc4)c23)CC1 | - | - | - | - | - | ?
Oc1ccc(/C=N/NC(=S)Nc2cccnc2)c(O)c1 | - | - | ? | - | 8.2µM | -65.3
Cc1cccc(CNC(=O)c2ccc(NC(=O)N3CC(C)Sc4ccccc43)cc2)c1 (stereo unspecified) | - | - | 20.6µM | . | 16.4µM | .
Cc1ccc(C)c(N2CCN(C(=O)c3ccc(Cn4c(=S)[nH]c5ccc(N6CCOCC6)cc5c4=O)cc3)CC2)c1 | - | . | ? | - | 14.6µM | -
COC(=O)c1c(NC(=O)c2cc(OC)c(OC)c(OC)c2Br)sc2c1CCC(C)C2 (stereo unspecified) | - | - | ? | . | 20.6µM | .
Cc1ccc(-c2nc3n(n2)C(c2ccccc2Cl)C=C(c2ccc(Cl)cc2)N3)cc1 (stereo unspecified) | - | - | ? | . | ? | .
Cc1o[nH]c(=O)c1CC[C@H](N)C(=O)O | . | . | - | . | - | .
Cc1ccc(S(=O)(=O)N(C)C)cc1NC(=O)c1ccccc1SCC(=O)N1CCCC1 | - | - | - | - | ? | -
Cc1nc2c(OCc3ccc(C#N)cc3)cccn2c1N(C)C(=O)CCC1CCCC1 | - | - | ? | - | ? | -55.3
COc1cccc(C2CC(=O)Nc3cc4c(cc32)OCCO4)c1OC(C)C (stereo unspecified) | - | - | ? | - | ? | -
CCCNC(=O)C1(C)CCCN(Cc2c(F)cccc2F)C1 (stereo unspecified) | - | - | - | - | ? | -
